Source: PubChem BioAssay
Only some compounds are listed: those with a hit (about 3.5% of all), similar ones and a draw of the others.
Myeloid diff MLP: myeloid differentiation induction. ER-HoxA9 myeloid progenitors, lysozyme-GFP differentiation, flow cytometry. calls only at 10 µM. 360,000 tested, 1% active. AID 624256;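 active = normalized GFP-positive differentiation at or above the plate's own cutoff, the solvent-only control mean plus 3 SD; inconclusive = no clear call, values can overlap the other calls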;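 note: cells exposed to compound for four days before flow analysis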
ATG4B inhibitor: ATG4B (human) cysteine protease inhibition; Q9Y4P1; ATG4B cleavage of LC3-PLA2, NBD-HPC fluorescence, 1 h; inhibition, % at 8.33 µM; 340,000 tested, 0.51% active; in the data active = inhibition above about 40%
SKN-1 inh: inhibitors of C. elegans SKN-1; 360,000 tested, 0.49% active; C. elegans VP596 Pgst-4::GFP/RFP ratio, acrylamide-induced, 24 h; inhibition, % at 21.8 µM;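 active = interference check ratio from 0.5 to 1.5 plus GFP to RFP signal ratio inhibition reaching or exceeding a fixed threshold, cut at about 30% in these data, passing the limit was not always enough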
CHRM1 PAM: positive allosteric modulators of human M1 muscarinic receptor. P11229. CHO-K1 hM1, Fluo-8 calcium fluorescence, ACh EC20; 0% = ACh EC20, 100% = maximal ACh. activation, % at 3 µM. 360,000 tested, 0.088% active. AID 588819; in the data active = activation above about 19%, passing the limit was not always enough
Target sequence (P11229 whole entry, looked up): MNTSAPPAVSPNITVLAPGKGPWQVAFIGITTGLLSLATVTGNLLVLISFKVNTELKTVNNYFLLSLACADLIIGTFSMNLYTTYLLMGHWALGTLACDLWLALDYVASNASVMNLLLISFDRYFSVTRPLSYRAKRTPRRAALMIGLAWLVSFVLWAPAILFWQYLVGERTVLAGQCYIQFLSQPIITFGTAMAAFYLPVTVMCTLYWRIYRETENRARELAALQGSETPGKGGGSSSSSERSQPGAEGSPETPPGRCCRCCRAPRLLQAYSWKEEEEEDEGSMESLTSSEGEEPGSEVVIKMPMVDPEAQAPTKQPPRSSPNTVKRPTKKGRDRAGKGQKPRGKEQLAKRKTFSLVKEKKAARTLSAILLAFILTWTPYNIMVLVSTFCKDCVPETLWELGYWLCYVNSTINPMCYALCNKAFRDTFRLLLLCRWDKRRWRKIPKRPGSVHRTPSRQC
CHRM1 agonist: human M1 muscarinic receptor agonism; CHO-K1 hM1, Fluo-8 calcium fluorescence, agonist mode; 0% DMSO, 100% acetylcholine EC100; 360,000 tested, 0.33% active; activation, % at 3 µM;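 active = activation above the run's mean compound activation plus 3 SD, cut at about 16% in these data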;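 note: peak over basal fluorescence ratio within a 140 s kinetic read after compound addition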
CHRM1 antagonist: blocks human M1 muscarinic receptor; P11229; CHO-K1 hM1, Fluo-8 calcium fluorescence, ACh EC80 antagonist; inhibition, % at 3 µM; 360,000 tested, 1.3% active;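 active = percent inhibition above its own plate's cutoff, namely the mean of that plate's compound wells plus 3 SD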;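 note: peak over basal fluorescence ratio during 140 s after agonist addition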
ATG4B conf: confirmation of human ATG4B inhibitors. shares compounds with ATG4B inhibitor. ATG4B protease fluorescent substrate cleavage assay. inhibition, % at 8.33 µM. 320 tested, 92% active; in the data active = inhibition above about 39%
PLA2 counter: PLA2 (human) inhibition in ATG4B counter-screen | purified PLA2, NBD-C6-HPC fluorescence, 45 min | 1,600 tested, 66% active | inhibition, % at 8.33 µM | shares compounds with ATG4B inhibitor; in the data active = inhibition above about 50%
Target sequence (P04054 whole entry, looked up): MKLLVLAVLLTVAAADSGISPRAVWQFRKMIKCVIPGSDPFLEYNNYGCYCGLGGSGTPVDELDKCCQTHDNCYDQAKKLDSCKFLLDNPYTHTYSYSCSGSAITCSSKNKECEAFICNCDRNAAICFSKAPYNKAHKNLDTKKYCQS
Large screens that a line does not name were inactive (follow-up assays come after a bar, where shown).

O=C(COC(=O)c1ccc[nH]c1=O)NC1CCCCCC1	none
Cc1ccc(S(=O)(=O)N2CCCCC2)cc1NC(=O)CNCc1ccco1	none
O=C1NC(=S)S/C1=C\c1ccc(SCc2ccccc2)o1	ATG4B inhibitor 40.2 | PLA2 counter 55.6
CNC(=O)CSc1nc(N)c2c3c(sc2n1)CCC3	none
CCOC(=O)c1c(C)nc2c(c1-c1ccccc1)C(=O)c1ccccc1-2	ATG4B inhibitor 79 (no result: Myeloid diff MLP) | PLA2 counter 71
CCOc1ccc(-n2nnnc2SCC(=O)c2ccccc2)cc1	ATG4B inhibitor 41.3 | PLA2 counter 51.3
Cc1nn(Cc2ccccc2Cl)c(C)c1C(=O)N(C)CC(=O)Nc1cccc(F)c1	none
CCC(C)c1ccccc1NC(=O)COC(=O)c1ccc2[nH]c3c(c2c1)CCCC3 (centres undefined)	Myeloid diff MLP active, ATG4B inhibitor 42 | PLA2 counter 57
O=C(C1=C(c2ccccc2)C(=O)c2ccccc2C1=O)c1ccccc1	ATG4B inhibitor 45 | PLA2 counter 51
COC(=O)CCC(=O)OC1(C)C(=O)C2=COC(c3ccc(OC)cc3)=CC2=C(Br)C1=O (centres undefined)	ATG4B inhibitor 51 (no result: Myeloid diff MLP, SKN-1 inh, CHRM1 PAM, CHRM1 agonist, CHRM1 antagonist) | PLA2 counter 57
CC1CCC2(CC1)NC(=O)N(NC(=O)c1ccc(OC(C)C)cc1)C2=O (centres undefined)	none
CCN(CC)c1nc(N)c2c(N)n(-c3ccccc3C)c(=S)c(C#N)c2c1C#N	Myeloid diff MLP active, ATG4B inhibitor 54.5 | PLA2 counter 70.3
C=CCn1c(-c2oc3nc(-c4ccccc4)cc(-c4ccccc4)c3c2N)n[nH]c1=S	ATG4B inhibitor 42.1 | ATG4B conf 69.5 | PLA2 counter inactive
COc1ccc(C(=O)N/N=C(\C)c2ccc3c(c2)C2C=CCC2C(c2ccccc2)N3)cc1 (centres undefined)	none
CC(=O)c1ccc(OCC(O)CN2CCN(c3ccc(F)cc3)CC2)cc1 (centres undefined)	none
O=C(c1cc(COc2ccc3ncccc3c2)on1)N1CCCC1	none
COC(=O)C1CN(C(=O)C(C)Oc2cccc(C)c2C)c2ccccc2O1 (centres undefined)	none
C=CC[C@@H](CC(=O)N(CCO)Cc1ccccc1)C(=O)N[C@H](COC(=O)[C@@H](CC=C)Cc1ccc(F)cc1)c1ccccc1	none
Cc1ccc(S(=O)(=O)N(C)C)cc1NC(=O)COc1ccccc1C(=O)Nc1ccccc1	none
CCOC(=O)c1c(C)nc2sc(C(N)=O)c(N)c2c1-c1ccccc1	ATG4B inhibitor 54 | PLA2 counter 61
O=C(O)c1ccc(-c2nnc(-c3cccc(Br)c3)o2)cc1	none
Nc1c(N2CCN(c3ccccc3)CC2)c2ccccc2oc1=O	ATG4B inhibitor 43 | ATG4B conf 78 | PLA2 counter inactive
Cc1cc2nc(CS(=O)(=O)c3ccccc3)cc(=O)n2[nH]1	none
Cc1ccc(NC2=C/C(=N\S(=O)(=O)c3cccs3)c3ccccc3C2=O)c(C)c1	Myeloid diff MLP inconclusive, ATG4B inhibitor 56.3 | PLA2 counter 60.5
CCC(NC(=S)NCc1ccc(F)cc1)c1ccc(C(C)C)cc1 (centres undefined)	Myeloid diff MLP inconclusive, ATG4B inhibitor 53.9, CHRM1 antagonist 96.7 | PLA2 counter 76.8
Cc1ccc(C2=Nc3ccc(Br)cc3C(c3ccncc3)=NN2)cc1	ATG4B inhibitor 44 | PLA2 counter inactive
COc1ccc(C(=O)NC2CC3CCCC(C2)N3Cc2ccccc2)cc1 (centres undefined)	none
N/C(=N\OC(=O)C12CC3CC(CC(C3)C1)C2)c1ccccc1	none
COc1cccc(/C=N/NC(=O)c2ccc(-c3ccccc3)cc2)c1O	Myeloid diff MLP inconclusive
COc1ccc(CCSc2nnc(C3CCCCC3)n2N)cc1	none
CN1C(=O)CSc2ccc(NC(=O)NCc3ccc(F)cc3)cc21	ATG4B inhibitor 64.2 | PLA2 counter 79.4
Cc1ccc(OCCCC(=O)N(C)CC(=O)Nc2ccccc2Cl)cc1	none
COc1ccc(-c2cccc(-c3cc(=O)oc4cc(OC)cc(OC)c34)c2)cc1	Myeloid diff MLP inconclusive
CCCOc1ccc(C2=NNC(c3cccs3)=Nc3ccc(OC)cc32)cc1	ATG4B inhibitor 49 | PLA2 counter 77
Cc1ccc2nc(N/N=C\c3ccc([N+](=O)[O-])o3)nc(-c3ccccc3)c2c1	none
COc1ccccc1-c1nc(COc2ccc(Cl)cc2Cl)no1	none
Cc1ccc(C(=O)CC(=O)c2cc(Cl)ccc2O)cc1	ATG4B inhibitor 46.5 | ATG4B conf 71.9 | PLA2 counter inactive
O=C(NCCCN1CCOCC1)C1CCN(S(=O)(=O)c2ccccc2)CC1	none
CCCCN1C(=O)/C(=C/C=C2\SCCN2C)SC1=S	ATG4B inhibitor 73, SKN-1 inh 48 | PLA2 counter 80
Cc1ccc(S(=O)(=O)Nc2nc3ccccc3nc2N2CCN(c3ccccc3F)CC2)cc1	ATG4B inhibitor 61.2 | PLA2 counter 69.2
CCCN(CC(=O)Nc1ccc(F)c(F)c1F)C(=O)c1ccc2c(=O)n3c(nc2c1)CCC3	none
CN(C)c1cccc(CNC(=O)c2csc(COCCO)n2)c1	none (no result: ATG4B inhibitor)
COc1ccc(C(C)=O)cc1CN1C(=O)C(C)ON=C1c1ncccc1C (centres undefined)	none (no result: ATG4B inhibitor)
O=C(O)c1cc(Br)ccc1NN=C1CCCCC1	ATG4B inhibitor 50 | ATG4B conf 62 | PLA2 counter inactive
c1ccc(CSc2nnc3c(n2)OC(c2ccco2)Nc2ccccc2-3)cc1 (centres undefined)	ATG4B inhibitor 42 | ATG4B conf 96 | PLA2 counter inactive
CN(C)c1ncnc2c1nnn2C1OC(CO)C(O)C1O (centres undefined)	Myeloid diff MLP inconclusive (no result: ATG4B inhibitor)
NC(=O)CSc1nnc(COc2ccccc2)n1CCc1ccccc1	ATG4B inhibitor 54 | PLA2 counter inactive
COc1ccc2c(c1)C(c1cccs1)=NNC(c1ccncc1)=N2	none
Fc1cccc(NC(=S)NCc2ccccc2Cl)c1	ATG4B inhibitor 40.3 | PLA2 counter inactive
O=C(c1cccs1)N1C[C@@H](O)[C@H](n2cc(-c3ccc(F)cc3)nn2)C[C@@H]1c1ccc(Cl)cc1	none (no result: ATG4B inhibitor)
N#CCOC(=O)[C@H](Cc1c[nH]c2ccccc12)NS(=O)(=O)c1ccc(Cl)cc1	ATG4B inhibitor 57.0 | PLA2 counter 67.1
COc1ccc(OC)c(/C=C2\S/C(=N/NC(=O)c3ccc4ccccc4c3)NC2=O)c1	ATG4B inhibitor 78.5 | PLA2 counter 83.2
O=C(NCCc1ccc(Cl)cc1)C1CCCN(S(=O)(=O)N2CCCCCC2)C1 (centres undefined)	none
CC(C)(C)C(=O)CSc1ncnc2sc3c(c12)CCC3	none (no result: ATG4B inhibitor) | PLA2 counter inactive
COc1ccc2c(c1)CCC1(C)CC(=O)C(Br)=C21 (centres undefined)	none (no result: ATG4B inhibitor)
COc1ccc(NC(=O)CC2CC3CCC2C3)cc1S(=O)(=O)N1CCOCC1 (centres undefined)	none
Cc1ccc(N(CC(=O)Nc2ccc(F)c(Cl)c2)S(=O)(=O)c2c(C)noc2C)cc1	ATG4B inhibitor 41 | PLA2 counter 61
COC(=O)N/N=C/c1cn(Cc2ccccc2Cl)c2ccccc12	none
